Source: PubChem BioAssay (Tox21)
Values joined by “and” are separate entries in the source; they are usually repeats but may differ in a detail not shown here. Identical values can stand only once. Results filed as inconclusive are left out. Where a call stands in place of a potency, no number is given. The source holds several records for some structures; these can differ, active in one and inactive in another. Active and inactive are the calls of the source. Unless noted, calls come from the whole dose curve; as a rule, active = well fitted curve in the direction sought with a large enough effect in the repeat runs; inconclusive = weak or mixed curves; inactive = no such curve, though single readings can be large; an effect the other way counts as inactive or inconclusive.

Assays:
[1] = qHTS assay to identify small molecule agonists of the RXR signaling pathway - cell viability counter screen (AID 1159529); note: nearly all actives have a fitted effect of over 50% in size
In short: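 Luminescence from CellTiter-Glo (30 min, RT) measured viability in the same wells as the beta-lactamase reporter readout. Cells: GeneBLAzer RXR-alpha HEK 293T, 2% charcoal-stripped FBS. Compound exposure 16 hr, 37 C.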

[2] = qHTS assay to identify small molecule antagonists of the retinoid acid receptor (RAR) signaling pathway - cell viability counter screen (AID 1159551); note: nearly all actives have a fitted effect of over 35% in size
In short: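 Luminescent ATP quantitation (CellTiter-Glo) gave cell viability in C3RL4 cells exposed to test chemicals for 6 h at 37 C alongside 1 uM final retinol.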

[3] = qHTS assay to identify small molecule antagonists of the estrogen related receptor (ERR) signaling pathway from Tox21 library - cell viability counter screen (AID 1224834); note: nearly all actives have a fitted effect of over 30% in size; note: potency is the fitted concentration of half-maximal effect
In short: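 Fluorescence from CellTiter-Fluor gives the viability read-out, taken 30 min after reagent addition. Before that, ERR cells seeded 6 h earlier were incubated with compounds for 17.5 h at 37 C.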

[4] = target: Luciferin 4-monooxygenase (Photinus pyralis) (UniProt P08659); assay: qHTS assay to identify small molecule inhibitors of firefly luciferase (AID 1224835); note: nearly all actives have a fitted effect of over 25% in size; note: potency is the fitted concentration of half-maximal effect
In short: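 Quantitative HTS format; KM concentrations of both substrates. Purified P. pyralis FLuc activity quantified from luminescence images.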

[5] = qHTS assay to identify small molecule agonists of the constitutive androstane receptor (CAR) signaling pathway - cell viability counter screen (AID 1224836); note: nearly all actives have a fitted effect of over 45% in size
In short: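 Viability read-out: CellTiter-Fluor fluorescence after 23 h compound exposure at 37 C/5% CO2 in double-stable HepG2-CYP2B6-hCAR cells, with PK11195 present at 0.75 uM final; compounds tested in 15-point titration.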

[6] = qHTS assay to identify small molecule antagonists of the constitutive androstane receptor (CAR) signaling pathway - cell viability counter screen (AID 1224837); note: nearly all actives have a fitted effect of over 45% in size
In short: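 HepG2-CYP2B6-hCAR cells, 2500/well, 4 hr pre-incubation; compound titration, 15 conc.; CITCO 50 nM final; 23 hr, 37 C/5% CO2; CellTiter-Fluor, fluorescence intensity.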

[7] = qHTS assay to identify small molecule antagonists of the estrogen related receptor signaling pathway with the pleiotropic PPARgamma coactivator (PGC) from Tox21 10K library - cell viability counter screen (AID 1224840; active = well fitted cell-killing curve with a large enough effect in the repeat runs, not every such curve was filed as active; note: nearly all actives have a fitted effect of over 40% in size; note: potency is the fitted concentration of half-maximal effect)
In short: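 PGC/ERR cells, 2,000/well; 6 h pre-incubation 37 C/5% CO2; cpd in DMSO via pin tool; 17.5 h 37 C; CellTiter-Fluor, 30 min; fluorescence.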

[8] = target: Thyrotropin receptor (Homo sapiens) (UniProt P16473); assay: qHTS assay to identify small molecule agonists of the thyroid stimulating hormone receptor (TSHR) signaling pathway (AID 1224843; calls by dose curve; note: nearly all actives have a fitted effect of over 45% in size)
In short: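 TSHR-expressing HEK293 cells (800 per well) were exposed to compounds for 30 min at room temperature. cAMP was then detected by HTRF competition with cAMP-d2 and anti-cAMP cryptate, read after 1 h at room temperature. Fifteen concentrations, triplicate.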

[9] = target: Nuclear receptor subfamily 1 group I member 3 (Homo sapiens) (UniProt Q14994); assay: qHTS assay to identify small molecule antagonists of the constitutive androstane receptor (CAR) signaling pathway (AID 1224838);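 note: HepG2 cells stably expressing hCAR with CYP2B6 luciferase reporter stimulated by CITCO; nearly all actives have a fitted effect of over 40% in size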
In short: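 HepG2-CYP2B6-hCAR cells; 4 h pre-incubation; cpd (15 conc) + CITCO 50 nM final; 24 h, 37 C/5% CO2; ONE-Glo, luminescence.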

[10] = target: Nuclear receptor subfamily 1 group I member 3 (Homo sapiens) (UniProt Q14994); assay: qHTS assay to identify small molecule agonists of the constitutive androstane receptor (CAR) signaling pathway (AID 1224839); note: nearly all actives have a fitted effect of over 15% in size; note: potency is the fitted concentration of half-maximal effect;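 for activation: HepG2 cells stably carrying human CAR and a CYP2B6 luciferase reporter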
In short: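 Luminescence read-out (ONE-Glo, 30 min, room temperature) from double-stable HepG2-CYP2B6-hCAR cells exposed 24 h to 15-point compound series in presence of 0.75 uM PK11195 final.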

[11] = qHTS assay to identify small molecule antagonists of the retinoic acid receptor (RAR) signaling pathway (AID 1159552; note: nearly all actives have a fitted effect of over 50% in size)
In short: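 Luminescence from a RARE luciferase reporter in C3RL4 cells served as read-out. Cells received compounds together with 1 uM final retinol and incubated 6 hr at 37 C before detection reagent was added for 30 min at room temperature.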

[12] = qHTS assay to identify small molecule agonists of the retinoic acid receptor (RAR) signaling pathway (AID 1159553); conditions: C3RL4 RARE luciferase reporter, agonist, 6 h; activation: at 73.3 µM (top of the series) unless noted; note: potency is the fitted concentration of half-maximal effect
In short: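 Luminescence from a RARE-driven luciferase reporter in C3RL4 cells served as the read-out, measured after 30 min with detection reagent at room temperature. Compounds in DMSO were applied for 6 hr at 37 C following overnight seeding.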

[13] = qHTS assay to identify small molecule antagonists of the estrogen related receptor signaling pathway with the pleiotropic PPARgamma coactivator (PGC) from Tox21 10K library (AID 1224841; call rule not given here; note: actives are mostly falling curves and most rising ones were filed inactive; nearly all actives have a fitted effect of over 50% in size)
In short: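 PGC/ERR cell line, 2,000 cells/well; 6 h pre-incubation 37 C/5% CO2; compounds (DMSO) pinned in; 18 h, 37 C; One-Glo, 30 min RT; luminescence.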

[14] = qHTS assay to identify small molecule agonists of the estrogen related receptor signaling pathway with the pleiotropic PPARgamma coactivator (PGC) from Tox21 10K library (AID 1224842); note: nearly all actives have a fitted effect of over 15% in size
In short: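 PGC/ERR reporter cells (NTP line) were seeded 2,000 per well, rested 6 h at 37 C/5% CO2, then pin-dosed with compounds in DMSO for 18 h at 37 C; luciferase read by One-Glo luminescence after 30 min at room temperature.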

[15] = qHTS assay to identify small molecule antagonists of the estrogen related receptor (ERR) signaling pathway - cell viability counter screen (AID 1224818);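 note: viability measured after 17.5 h of compound exposure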
In short: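 Multiplexed counter screen to separate cytotoxic compounds from true ERR modulators. ERR cells received DMSO-dissolved compounds after a 6 h pre-incubation, were exposed 17.5 h at 37 C, then assayed with CellTiter-Fluor fluorescence.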

[16] = qHTS assay to identify small molecule antagonists of the estrogen related receptor signaling pathway with the pleiotropic PPARgamma coactivator (PGC) cell viability counter screen (AID 1224822)
In short: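 Cells: PGC/ERR, 2,000/well, 1536-well format. Pre-incubation 6 h, 37 C/5% CO2. Compound exposure 17.5 h, 37 C. Detection: CellTiter-Fluor, 30 min, fluorescence.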

Nuclear receptor subfamily 1 group I member 3 (Homo sapiens), sequence (Q14994 whole entry, looked up): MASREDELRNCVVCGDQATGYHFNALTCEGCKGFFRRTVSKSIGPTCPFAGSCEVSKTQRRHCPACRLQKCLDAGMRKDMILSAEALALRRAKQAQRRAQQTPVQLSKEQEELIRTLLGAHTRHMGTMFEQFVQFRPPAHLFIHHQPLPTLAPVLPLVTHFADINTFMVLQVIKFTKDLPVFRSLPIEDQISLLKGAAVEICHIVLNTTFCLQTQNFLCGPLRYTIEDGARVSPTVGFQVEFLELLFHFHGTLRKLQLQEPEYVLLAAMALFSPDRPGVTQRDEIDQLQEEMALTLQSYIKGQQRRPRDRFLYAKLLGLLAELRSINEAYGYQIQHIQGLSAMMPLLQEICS
Luciferin 4-monooxygenase (Photinus pyralis), sequence (P08659 whole entry, looked up): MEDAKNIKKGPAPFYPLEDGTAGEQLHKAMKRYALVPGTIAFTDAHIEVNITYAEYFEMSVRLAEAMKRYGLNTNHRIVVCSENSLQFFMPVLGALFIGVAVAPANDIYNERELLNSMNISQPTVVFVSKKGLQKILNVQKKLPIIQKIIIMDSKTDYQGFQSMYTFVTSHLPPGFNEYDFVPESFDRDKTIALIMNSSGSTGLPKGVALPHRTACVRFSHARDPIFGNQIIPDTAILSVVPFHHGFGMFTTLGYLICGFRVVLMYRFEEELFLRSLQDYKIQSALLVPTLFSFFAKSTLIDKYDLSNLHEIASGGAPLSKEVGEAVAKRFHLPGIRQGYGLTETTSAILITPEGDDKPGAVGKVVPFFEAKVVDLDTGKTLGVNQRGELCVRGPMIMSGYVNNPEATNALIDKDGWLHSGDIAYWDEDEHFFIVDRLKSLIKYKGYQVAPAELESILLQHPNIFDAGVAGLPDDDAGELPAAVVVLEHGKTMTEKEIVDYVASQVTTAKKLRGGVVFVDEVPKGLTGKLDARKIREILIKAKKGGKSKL
Thyrotropin receptor (Homo sapiens), sequence (P16473 whole entry, looked up): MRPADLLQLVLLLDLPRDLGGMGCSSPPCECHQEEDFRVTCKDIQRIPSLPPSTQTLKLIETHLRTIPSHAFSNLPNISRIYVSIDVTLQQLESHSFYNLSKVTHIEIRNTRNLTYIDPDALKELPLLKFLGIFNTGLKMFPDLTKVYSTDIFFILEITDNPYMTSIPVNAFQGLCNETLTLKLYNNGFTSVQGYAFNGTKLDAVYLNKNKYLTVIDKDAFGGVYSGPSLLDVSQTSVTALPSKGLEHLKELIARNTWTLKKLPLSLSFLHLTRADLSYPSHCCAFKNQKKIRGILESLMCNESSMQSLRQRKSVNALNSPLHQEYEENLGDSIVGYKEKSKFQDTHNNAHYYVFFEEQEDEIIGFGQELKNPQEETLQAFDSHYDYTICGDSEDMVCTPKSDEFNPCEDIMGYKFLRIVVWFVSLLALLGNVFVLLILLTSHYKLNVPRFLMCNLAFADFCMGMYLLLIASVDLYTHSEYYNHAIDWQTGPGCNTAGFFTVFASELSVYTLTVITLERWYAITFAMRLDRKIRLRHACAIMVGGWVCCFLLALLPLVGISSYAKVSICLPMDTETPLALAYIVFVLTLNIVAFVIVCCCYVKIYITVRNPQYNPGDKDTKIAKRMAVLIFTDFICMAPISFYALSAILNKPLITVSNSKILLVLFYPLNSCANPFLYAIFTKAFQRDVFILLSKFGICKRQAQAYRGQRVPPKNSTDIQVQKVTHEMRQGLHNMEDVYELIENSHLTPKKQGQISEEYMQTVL

SMILES | Potency [1] | Potency [2] | Potency [3] | Potency [4] | Potency [5] | Potency [6] | Potency [7] | Potency [8] | Potency [9] | Potency [10] | Potency [11] | Potency [12] | Potency [13] | Potency [14] | outcome [15] | Potency [16]
CC[N+](CC)(CC(=O)Nc1c(C)cccc1C)Cc1ccccc1 | inactive | inactive | inactive | inactive | inactive | inactive | inactive | inactive | – | – | – | – | – | – | – | –
NC(N)=S | inactive | inactive | inactive | inactive | inactive | – | inactive | inactive | inactive | inactive | – | – | – | – | – | –
OCCOCCOCCOCCOCCO | inactive | inactive | inactive | – | inactive | inactive | inactive | inactive | – | – | inactive | inactive | inactive | inactive | – | –
CC(C=O)Cc1ccc(C(C)(C)C)cc1 (stereo not drawn) | inactive | inactive | inactive | – | inactive | – | inactive | inactive | inactive | inactive | inactive | inactive | inactive | inactive | – | –
O=C(O)Cc1c[nH]c2ccccc12 | inactive | inactive | inactive | inactive | inactive | inactive | inactive | inactive | inactive | inactive | – | – | inactive | inactive | – | –
CCc1cccc(O)c1 | inactive | inactive | inactive | inactive | inactive | inactive | inactive | inactive | inactive | inactive | – | – | – | – | – | –
N[C@@H](Cc1cc(I)c(Oc2ccc(O)c(I)c2)c(I)c1)C(=O)O | inactive | inactive | inactive | inactive | inactive | – | inactive | inactive | – | inactive and 56.7 µM (active) | – | – | – | – | – | –
Clc1cccc(Cl)c1NC1=NCCN1 | inactive | inactive | inactive | – | inactive | – | inactive | inactive | inactive | inactive | – | – | – | – | inactive | inactive
O=c1c(O)c(-c2ccc(O)c(O)c2)oc2cc(O)cc(O)c12 | inactive | inactive | 43.6 µM (active) and 27.3 µM (active) and inactive | 35.9 µM (active) [middle of 4 runs] | inactive | – | inactive and 24.3 µM (active) | inactive | inactive | 54.5 µM (active) and inactive | – | 61.2 µM (active) | – | – | – | inactive
COc1ccc(N)c(OC)c1 | inactive | inactive | inactive and 54.5 µM (active) | inactive | inactive | – | inactive | inactive | inactive | inactive | – | – | – | – | – | –
C1CCCNCC1 | inactive | inactive | inactive | inactive | inactive | inactive | inactive | inactive | inactive | inactive | – | – | inactive | inactive | – | –
O=[N+]([O-])c1cc(C(F)(F)F)ccc1Cl | inactive | inactive | inactive | inactive | inactive | – | inactive | inactive | inactive | inactive | – | – | inactive | inactive | – | –
